An excerpt weighted towards active compounds, which were near 12% of everything screened.
BAZ2B block: BAZ2B (human) inhibition | 360,000 compounds, 4.4% hits | Q9UIF8 | AlphaScreen BAZ2B-H3K14Ac peptide displacement | Potency, µM (highest dose often 114 µM), for the others: at the top dose activity change, negative = inhibition, hits mostly inhibitors; also: % is scaled to controls: 0 for no effect and ±100 for the full control effect; nearly all actives have a fitted effect of over 60% in size
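Compounds, titrated to a top concentration of 110 uM, were incubated 30 min at room temperature with preformed BAZ2B/acetyl-K14 H3 peptide complex (50 nM each). Proximity signal was measured by AlphaScreen after 20 min with beads.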
HP1b chromo inh: blocks HP1-beta chromodomain binding to methylated histone tails; P83916; AlphaScreen HP1-beta / biotin-H3K9me3 peptide binding; Potency, µM (series often up to 114 µM), for the others: at the top dose activity change, negative = inhibition, most hits filed as inhibitors; 390,000 compounds, 0.56% hits; AID 540317; also: nearly all actives have a fitted effect of over 70% in size
Target sequence (P83916 whole entry, looked up): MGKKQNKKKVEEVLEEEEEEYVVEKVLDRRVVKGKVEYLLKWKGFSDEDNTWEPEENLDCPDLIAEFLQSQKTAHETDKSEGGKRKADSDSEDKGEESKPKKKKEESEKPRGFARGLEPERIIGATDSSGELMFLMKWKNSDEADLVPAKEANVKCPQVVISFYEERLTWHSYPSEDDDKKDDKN
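AlphaScreen: HP1-beta (50 nM) preformed 30 min with biotin-H3(1-18)K9me3 peptide (50 nM) in PBS pH 7.4, 0.01% Tween-20. Compound added for 30 min at RT, then streptavidin donor/nickel chelate acceptor beads (10 ug/mL) for 30 min.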
JMJD2A Tudor inh: blocks the human JMJD2A Tudor domain; AlphaScreen JMJD2A-Tudor / H3K4me3 peptide binding; Potency, µM (series often up to 114 µM), without a hit: top-dose activity change, negative = inhibition, most hits filed as inhibitors; 390,000 compounds, 4.4% hits; O75164; AID 504339; also: % is scaled to controls: 0 for no effect and ±100 for the full control effect; nearly all actives have a fitted effect of over 50% in size
Sfp PPTase inh: Sfp phosphopantetheinyl transferase inhibition. Q9F4F7. Biochemical Sfp PPTase activity, qHTS. Potency, µM, for inactives: largest response in the series, negative = inhibition, most hits filed as inhibitors. 310,000 compounds, 3.5% hits. AID 1490;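 also: the enzyme is Sfp with the accession as filed and its product quenches rhodamine fluorescence; 0% = enzyme reaction without inhibitor and -100% = no enzyme wells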
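With Hepes-Na pH 7.6 buffer containing 10 mM MgCl2, Sfp (15 nM) modified BHQ-2-YbbR (12.5 uM) using rhodamine-CoA (5 uM). Two reads 30 minutes apart at 525/598 nm yielded each well's rate.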
G9a inh: blocks human histone lysine methyltransferase G9a; Potency, µM (titrated, usually from 102 µM), without a hit: top-dose activity, negative = inhibition, most hits filed as inhibitors; Q96KQ7; G9a H3K9 monomethylation, AlphaScreen, 2 h; 350,000 compounds, 8.8% hits; also: % is scaled to controls: 0 for no effect and ±100 for the full control effect; nearly all actives have a fitted effect of over 75% in size
Target sequence (Q96KQ7 913-1193 limits assumed): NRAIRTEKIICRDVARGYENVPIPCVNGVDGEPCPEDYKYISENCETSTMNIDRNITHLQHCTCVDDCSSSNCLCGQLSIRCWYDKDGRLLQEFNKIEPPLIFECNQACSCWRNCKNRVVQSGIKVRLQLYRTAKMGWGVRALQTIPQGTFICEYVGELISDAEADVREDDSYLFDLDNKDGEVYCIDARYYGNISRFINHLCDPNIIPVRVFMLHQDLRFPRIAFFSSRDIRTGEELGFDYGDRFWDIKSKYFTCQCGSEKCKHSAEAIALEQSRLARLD
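Chemiluminescent proximity detection of H3K9 monomethylation, read after 10 min bead incubation in the dark. Reaction: 20 nM G9a, 500 nM biotin-H3K9 peptide, 20 uM SAM cofactor, 2 h, room temperature, following 15 min enzyme-compound preincubation.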
L3MBTL1 block: L3MBTL1 (human) inhibition. Potency, µM (top dose mostly 57.1 µM), inactives show top-dose activity, negative = inhibition, usual class: inhibitors. AlphaScreen L3MBTL1–H3K9me1 peptide binding. Q9Y468. 230,000 compounds, 0.66% hits; also: % is scaled to controls: 0 for no effect and ±100 for the full control effect; nearly all actives have a fitted effect of over 60% in size
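Read-out is AlphaScreen signal from streptavidin donor and nickel chelate acceptor beads (10 ug/mL final each) bridging L3MBTL1 (50 nM) and biotinylated K9-monomethylated H3(1-15) peptide (75 nM), after 30 min compound exposure at room temperature.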
The depositor's hits bear a star; ? = inconclusive; / = no result given; [ ] = another dose, or the depositor's remark. Calls follow the shape of the dose curve; as a rule, active = well fitted curve in the direction sought with a large enough effect; inconclusive = small, poorly fitted or top-dose-only effect, or another doubt; inactive = no such curve, though single readings can be large; an effect the other way counts as inactive or inconclusive. Potency is read from the fitted curve at half-maximal effect.

SMILES	BAZ2B block	HP1b chromo inh	JMJD2A Tudor inh	Sfp PPTase inh	G9a inh	L3MBTL1 block
Cc1ccc(NC(=O)Cn2c(CCC(=O)O)ccc2-c2cccs2)cc1	?	11%	-7%	25µM*	-33%[59 µM]	/
CSc1ccc(/C=N/Nc2nc(C)cc(=O)[nH]2)cc1	-6%	15%	?	56µM*	1%	6%
COc1ccc(C(=O)Nc2cccc(-c3nc4cccnc4s3)c2C)c(OC)c1	-25%	0%	?	/	11µM*	/
COc1ccc(NC(=O)c2cc3c(=O)n(Cc4ccco4)ccc3nc2C)c(OC)c1	-32%	27%	-23%	/	?	/
COc1ccc(C(=O)Nc2ccc(C(=O)OCc3cc(=O)n4nc(C5CC5)sc4n3)cc2)cc1	-15%	27%	6%	/	-6%[59 µM]	/
Cc1cc(-c2ccc(C)c(S(=O)(=O)N(C)c3ccc(C)c(C)c3)c2)on1	20%	77%	26%	/	-2%[59 µM]	/
COC(=O)c1ccc(NC(=O)Nc2ccc3c(c2)nc(C)n3C)cc1	0%	28%	-4%	-5%	-2%	-2%
Cc1cc(C)c(NC(=O)CN2CCN(C)CC2)c(C)c1	-1%	35%	-6%	4%	-31%	/
COc1cnc(-c2ccccn2)nc1Oc1cccc(C(F)(F)F)c1	?	/	/	0%	-11%	/
Cc1ccccc1C(=O)Nc1nnc(S(=O)(=O)N2CCc3ccccc32)s1	-38%	22%	-19%	/	-24%[59 µM]	/
CC(OC(=O)Cn1[nH]c(=O)c2ccccc2c1=O)C(=O)Nc1ccccc1[N+](=O)[O-] (configuration not stated)	-6%	6%	-13%	/	-9%[2.33 µM]	6%
COc1ccc(NC(=O)CN(C)C(=O)c2ccc(-c3ccccc3Cl)o2)cc1	-30%	15%	-18%	/	40µM*	0%
CC(=O)OCC(NC(=O)C(Cc1ccccc1)NC(=O)OC(C)(C)C)C1OC(n2cc(F)c(=O)[nH]c2=O)C(OC(C)=O)C1OC(C)=O (configuration not stated)	/	31%	-6%	13%	/	/
O/C=c1\ccc2cccc3nc(C(F)(F)F)nc1c23	?	-8%	89µM*	-24%	-48%[2.33 µM]	/
CC(C)C[C@@H](CNCC(=O)[C@H](C)NC(=O)c1[nH]cnc1C(=O)N[C@H](CN)CC(C)C)NC(=O)c1nc[nH]c1C(=O)N[C@@H](C)C(=O)O	/	33%	56µM*	/	/	/
Cc1nn2c(=O)cc(COC(=O)c3ccc(NC(=O)c4cccs4)cc3)nc2s1	-30%	13%	-15%	/	14%[59 µM]	/
Cc1ccc(Cn2c(C(C)Nc3nc(-c4ccc(Cl)cc4)cs3)nc3cc(C(=O)NCCCO)ccc32)cc1 (configuration not stated)	/	6%	79µM*	/	/	/
COc1cc(NC(=S)NC(=O)c2ccccc2F)ccc1NC(=O)c1ccco1	1%	?	?	-51%	7.9µM*	-2%
CCOC(=O)COc1ccccc1/C=C\[N+](=O)[O-]	-30%	25%	-15%	14µM*	3.5µM*	10%
CCCN1CNc2c(c(=O)[nH]c(=S)n2CCc2cc(C)cc(C)c2)C1	/	32%	-18%	/	/	/
O=C(Nc1cc(F)ccc1F)N1CCC(CN2CCCC2)CC1	5%	39%	3%	/	-10%[59 µM]	/
CCCCC(CC)C(=O)Nc1ccc(C)c(O)c1 (configuration not stated)	-5%	-13%	50µM*	16%	/	5%
CCOc1ccc(S(=O)(=O)Nc2ccccc2C(=O)N2CCCC2)cc1	-36%	37%	11%	9%	8%	-5%
O=C(Nc1ccc2nccnc2c1)Nc1ccccc1Cl	-13%	22%	20µM*	?	?	/
Cc1c(P(=S)(c2ccccc2)c2ccccc2)c2ccccc2n1Cc1ccccc1	/	/	-6%	/	/	/
SMILES	BAZ2B block	HP1b chromo inh	JMJD2A Tudor inh	Sfp PPTase inh	G9a inh	L3MBTL1 block
N#Cc1ccc(C(=O)NC2CCCc3ccccc32)cc1 (configuration not stated)	4%	48%	7%	2%	50µM*	25%
CN(C)c1ccc(/C=N/NC(=O)c2ccccc2)cc1	-30%	28%	-17%	19%	-41%	-3%
Cc1ccc(C(=O)NC(=S)NNC(=O)CC#N)cc1	-26%	11%	?	18%	8.9µM*	-7%
OCCN1CCOCCN(CCO)CCOCC1	-1%	0%	22µM*	11%	?	4%
O=C1C[C@@H](O)[C@@H](O)[C@H]2[C@@H]3C(=O)N(C4CCCCC4)C(=O)[C@@H]3CC[C@H]12	/	/	/	18%	/	/
COc1ccc(CCNC(=O)c2ccc(Cn3c(=O)c4cccn4c4cccnc43)cc2)cc1OC	?	18%	-34%	/	?	/
CCN(CC)CCn1c2ccccc2c(=O)c2c(O)ccc(O)c21	/	40µM*	45µM*	/	/	/
N#Cc1ccc(-c2csc(NNC(=O)c3ccccc3)n2)cc1	1%	17%	-31%	-10%	/	1%
Cc1ccc(/C=N/NC(=O)c2cc(-c3ccc(C)o3)[nH]n2)cc1	-11%	4%	-12%	21%	17%	/
COc1cc(-c2nc(Cc3c(F)cccc3Cl)no2)cc(OC)c1OC	50µM*	61%	-10%	-14%	?	-10%
Cc1ccc(C)c(NC(=O)CCC(=O)N/N=C/c2ccc[nH]2)c1	-30%	22%	-24%	-17%	/	-5%
COc1ccc(Cl)cc1NC(=O)CSc1nc(-c2ccccc2)c2ccccc2n1	-1%	40%	-11%	/	-12%[59 µM]	/
Cc1ccc(NCc2nnc(SCC(=O)Nc3ccccc3)n2CC2CCCO2)c(C)c1 (configuration not stated)	?	-19%	56µM*	-12%	-11%[59 µM]	/
CCc1ccc(N2CC(C)Cn3c2nc2c3c(=O)n(CC(=O)O)c(=O)n2C)cc1 (configuration not stated)	-14%	-2%	-22%	/	10%[59 µM]	/

Source: PubChem
